Screening results (PubChem)
Rows were chosen to be rich in hits. Some 0.97% of all compounds tested hit in one or more screens of this group.
UGM FP inh = inhibitors of M. tuberculosis UDP-galactopyranose mutase; actives 0.06% (n = 320,000); P9WIQ1; inhibition, % at 10 µM; purified UGM, fluorescence polarization probe displacement; in the data active = inhibition above about 10%, passing the limit was not always enough; inconclusive = no clear call, values can overlap the other calls
Target sequence (P9WIQ1 whole entry, looked up): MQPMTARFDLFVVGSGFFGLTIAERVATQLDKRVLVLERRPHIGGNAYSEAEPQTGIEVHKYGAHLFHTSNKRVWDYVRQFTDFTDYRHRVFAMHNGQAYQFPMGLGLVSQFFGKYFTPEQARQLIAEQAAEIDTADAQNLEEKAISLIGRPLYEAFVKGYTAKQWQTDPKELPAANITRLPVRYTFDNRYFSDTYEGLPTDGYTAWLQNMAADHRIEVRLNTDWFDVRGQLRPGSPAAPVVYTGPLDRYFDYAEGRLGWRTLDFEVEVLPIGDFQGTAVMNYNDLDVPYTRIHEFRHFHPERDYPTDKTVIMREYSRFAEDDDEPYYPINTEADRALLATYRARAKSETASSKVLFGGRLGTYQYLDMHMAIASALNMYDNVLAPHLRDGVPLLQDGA
TcdB GH inh = inhibitors of Clostridioides difficile toxin B glycohydrolase | inhibition, % at 9.99 µM | actives 0.24% (n = 350,000) | AID 652162 | TcdB glycohydrolase enzymatic assay, plate reader; in the data active = inhibition above about 10%
RecA splice inh = blocks M. tuberculosis RecA intein splicing; cell-free RecA intein splicing, fluorescence; actives 0.75% (n = 290,000); P9WHJ3; inhibition, % (test concentration not listed); in the data active = inhibition above about 30%; inconclusive = no clear call, values can overlap the other calls;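 also: 0% = vehicle wells and 100% = reference inhibitor control wells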
Mtb betalactam = beta-lactam sensitization of Mtb H37Rv | M. tuberculosis H37Rv growth with meropenem, percent inhibition | AID 434955 | actives 0.27% (n = 330,000) | inhibition, % at 25 µM;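 also: growth measured after seven days incubation then overnight dye step; 0% = bacteria only wells and 100% = bacteria with antibiotic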
Rv3671c inh = inhibitors of M. tuberculosis serine protease Rv3671c. inhibition, % at 5.96 µM. actives 0.048% (n = 320,000); in the data active = inhibition above about 38%;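 also: extracellular domain of Rv3671c used as enzyme; 0% = enzyme with DMSO and 100% = no enzyme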
MazEF act = activators of E. coli MazEF toxin-antitoxin RNase; activation, % at 20 µM; actives 0.32% (n = 350,000); FAM/BHQ RNA-DNA oligo cleavage fluorescence, 5 h; AID 504720; in the data active = activation above about 50%
GFP chromo cs = counter-screen GFP chromophore formation inhibition | shares compounds with RecA splice inh | cell-free GFP chromophore formation, fluorescence | EC50, µM | actives 83% (n = 2,100) | AID 434968
Numbers without * were called inactive; u = inconclusive; x = not tested or not shown. Unless noted, no rule for the calls is given here.

SMILES	UGM FP inh	TcdB GH inh	RecA splice inh	Mtb betalactam	Rv3671c inh	MazEF act	GFP chromo cs
CC1CCc2c(c3ccccc3n2C(=O)CCl)C1 (configuration not stated)	-3.1	0.2	40.9*	0.9	-5.0	1.2	0.694*
Cc1ccc(S(=O)(=O)NC(=O)Nc2ccc(N(C)C)cc2)cc1	2.2	1.5	49.1*	-9.4	-29.8	9.0	19*
O=C(Sc1nnc(-c2ccccc2)o1)N1c2ccccc2Sc2ccccc21	1.0	x	56.6*	91.5	-0.5	5.1	0.918*
COc1cc(C(c2c(C)[nH][nH]c2=O)c2c(C)[nH][nH]c2=O)cc(Br)c1OC	0.8	-1.8	99.2*	-12.9	-11.7	4.0	0.633*
O=C(Cc1cc(=O)[nH][nH]1)N/N=C/c1cccc2ccccc12	0.7	x	94.1*	1.4	-14.8	2.5	7.28*
Cc1ccc(S(=O)(=O)Cc2cc(F)c([N+](=O)[O-])cc2[N+](=O)[O-])cc1	3.3	x	34.6*	100.4	-1.5	2.4	22.8*
COCCCNc1nc(=S)[nH]c2cc(OC)c(OC)cc12	-0.6	x	-1.2	-1.2	0.9	-3.8	x
C[C@@H]1CN([C@H](C)CO)S(=O)(=O)c2ccc(C#CCC3CCCC3)cc2O[C@@H]1CN(C)C(=O)CC1CC1	x	-0.3	x	x	x	x	x
CCC(=O)N(C)C[C@H]1Oc2ncc(C#CC3(O)CCCC3)cc2C(=O)N([C@H](C)CO)C[C@H]1C	x	0.4	x	x	x	x	x
Oc1ccc(Nc2nc(-c3ccc4ccccc4c3)cs2)cc1	2.8	x	34.2*	92.8	4.5	x	20.3*
CCCSc1cc(NCCOC(=O)CCC)c([N+](=O)[O-])c2nonc12	1.2	x	60.3*	100.1	9.3	1.6	9.9*
Cc1noc(C)c1S(=O)(=O)Nc1ccc2c(c1)C(=O)N([C@@H](C)CO)C[C@H](C)[C@@H](CN(C)CC1CCCCC1)OCCCC[C@H](C)O2	x	-1.7	x	x	x	x	x
COc1ccc(N2C(=O)CC(N(CCc3ccccc3)C(=O)/C=C/C(=O)O)C2=O)cc1 (configuration not stated)	2.1	1.0	0.8	-1.2	5.5	-6.9	>38
COc1ccccc1NC(=O)N1CCCCN2[C@H](CO)[C@@H](c3ccc(C#CC4CC4)cc3)[C@H]2C1	x	0.1	x	x	x	x	x
CCOC(=O)c1nnn(-c2nonc2-n2cccc2)c1CCl	-0.7	x	70.1*	87.7	3.3	3.2	11.9*
O=C(C[n+]1cccc2ccccc21)c1ccc(Br)cc1	2.4	0.1	-1.7	0.7	-7.1	-35.2	x
CC(C)c1[nH]nc2c1C(c1ccco1)C(C#N)=C(N)O2 (configuration not stated)	2.1	1.2	63.6*	2.6	4.9	3.2	28.8*
CS(=O)(=O)c1ccc(C(=O)OCC(=O)NC23CC4CC(CC(C4)C2)C3)cc1[N+](=O)[O-]	2.4	0.0	32.1*	-0.8	-79.3	7.8	>38
COc1cccc(-c2[nH]nc3c2C(c2ccc(C)o2)C(C#N)=C(N)O3)c1 (configuration not stated)	2.2	x	77.8*	-4.0	-13.9	3.8	17.4*
CC(=O)Nc1nc(-c2ccc3ccccc3c2)cs1	-0.7	0.3	1.3	45.7	-17.9	-9.7	x
CN(C)C(=O)C[C@@H]1CC[C@@H]2[C@H](COC[C@H](O)CN2CC2CCCC2)O1	x	-7.2	x	x	x	x	x
N#CC1=C(N)Oc2n[nH]c(-c3cccs3)c2C1c1ccsc1 (configuration not stated)	-1.0	x	90.5*	-6.1	-20.5	-0.9	5.42*
CC(=O)n1cc(N(C(=O)CCl)c2ccc([N+](=O)[O-])cc2)c2ccccc21	-0.7	-0.7	90.3*	98.9	9.6	4.2	2.28*
O=C(Cc1ccccc1)N[C@@H]1C=C[C@@H](CC(=O)N2CCOCC2)O[C@@H]1CO	x	-0.6	x	x	x	x	x
Cc1ccccc1Nc1c([N+](=O)[O-])cncc1[N+](=O)[O-]	-0.4	3.4	14.7	22.3	6.5	-26.4	x
CCOC(=O)c1cnc(Cc2ccccc2)[nH]c1=O	3.0	0.8	2.3	4.6	-5.1	10.7	x
O=Cc1ccccc1OS(=O)(=O)c1ccccc1	1.4	x	3.1	-9.8	2.8	-0.5	x
CC(=O)NCCn1c(SCc2ccccc2C)nc2ccccc2c1=O	0.9	x	32.0*	u	9.0	-8.1	>38
Cc1cnc(C(=O)OCC(=O)NCc2ccccc2)cn1	1.6	x	0.9	-3.3	-3.5	7.0	x
